Assay results taken from article PMC7862700, “An all-to-all approach to the identification of sequence-specific readers for epigenetic DNA modifications on cytosine”.

molecular target: T1, FLI1 (Homo sapiens, UniProt Q01543 1-452); test: DAPPL (digital affinity profiling via proximity ligation, sequencing); 10 mM Tris-HCl pH 7.5, 50 mM NaCl, 1 mM DTT, 4% glycerol, room temperature, 30 min; GST-TFs on glutathione beads, 16-mer random dsDNA library, 0.1% formaldehyde crosslink after washing; high values mean tight binding; conditions: protein: recombinant; tags: N-terminal GST; dsDNA, one strand shown
T1 sequence: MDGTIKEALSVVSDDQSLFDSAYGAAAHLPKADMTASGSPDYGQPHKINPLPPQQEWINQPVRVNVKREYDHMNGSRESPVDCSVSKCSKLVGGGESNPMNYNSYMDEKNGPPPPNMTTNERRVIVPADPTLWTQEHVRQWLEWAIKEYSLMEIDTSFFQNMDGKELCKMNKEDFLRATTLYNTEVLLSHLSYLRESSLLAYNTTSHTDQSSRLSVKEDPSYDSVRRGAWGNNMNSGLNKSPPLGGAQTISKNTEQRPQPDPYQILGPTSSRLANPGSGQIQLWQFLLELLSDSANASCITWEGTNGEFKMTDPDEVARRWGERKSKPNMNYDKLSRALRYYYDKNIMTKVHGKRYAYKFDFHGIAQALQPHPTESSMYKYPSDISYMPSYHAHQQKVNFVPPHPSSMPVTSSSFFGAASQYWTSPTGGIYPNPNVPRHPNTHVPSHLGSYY
Method in brief: (§1)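 Beads coated with glutathione captured GST-fused human transcription factors that had been expressed in yeast, and the factors were then given DNA barcodes and pooled with a tag-only sample. The pools were incubated with 200 nmole of a random double-stranded 16-mer DNA library in Tris/NaCl/DTT/glycerol buffer for 30 min at room temperature, washed, crosslinked with 0.1% formaldehyde and proximity-ligated with BsaI/T4 ligase at 37 °C for 1 h. PCR amplification and Illumina NextSeq500 sequencing came last. Binding signal is each hexamer's read frequency for a factor divided by its frequency for the tag-only sample.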

Sequence	binding signal
GTCTCG	1.36 fold enrichment (6-mer frequency, TF over GST control)
CGTATA	1.12 fold enrichment (6-mer frequency, TF over GST control)
GAATGT	1.14 fold enrichment (6-mer frequency, TF over GST control)
TCAAAC	1.17 fold enrichment (6-mer frequency, TF over GST control)
TTACGG	1.3 fold enrichment (6-mer frequency, TF over GST control)
CTCACG	1.36 fold enrichment (6-mer frequency, TF over GST control)
TCCTAT	1.62 fold enrichment (6-mer frequency, TF over GST control)
ATGCTC	1.43 fold enrichment (6-mer frequency, TF over GST control)
TCCGAA	1.35 fold enrichment (6-mer frequency, TF over GST control)
ATTTGA	1.34 fold enrichment (6-mer frequency, TF over GST control)
CTGCAT	1.42 fold enrichment (6-mer frequency, TF over GST control)
ACGTAT	1.24 fold enrichment (6-mer frequency, TF over GST control)
GGCTCT	1.15 fold enrichment (6-mer frequency, TF over GST control)
GCCTAA	1.22 fold enrichment (6-mer frequency, TF over GST control)
CGATTG	1.22 fold enrichment (6-mer frequency, TF over GST control)
TTACAT	1.3 fold enrichment (6-mer frequency, TF over GST control)
TAAATT	1.26 fold enrichment (6-mer frequency, TF over GST control)
CCCTCG	1.23 fold enrichment (6-mer frequency, TF over GST control)
TGCGCT	1.27 fold enrichment (6-mer frequency, TF over GST control)
CAAAAT	1.16 fold enrichment (6-mer frequency, TF over GST control)

Sequence	binding signal
TTAGCT	1.13 fold enrichment (6-mer frequency, TF over GST control)
TAACCT	1.2 fold enrichment (6-mer frequency, TF over GST control)
AACATA	1.23 fold enrichment (6-mer frequency, TF over GST control)
TACCTA	1.32 fold enrichment (6-mer frequency, TF over GST control)
ACTCAA	1.19 fold enrichment (6-mer frequency, TF over GST control)
AAAAAT	1.28 fold enrichment (6-mer frequency, TF over GST control)
CCAATT	1.2 fold enrichment (6-mer frequency, TF over GST control)
CCGATT	1.42 fold enrichment (6-mer frequency, TF over GST control)
ACCTCT	1.32 fold enrichment (6-mer frequency, TF over GST control)
AGCTCT	1.19 fold enrichment (6-mer frequency, TF over GST control)
TGTATG	1.31 fold enrichment (6-mer frequency, TF over GST control)
CAATCC	1.17 fold enrichment (6-mer frequency, TF over GST control)
AAGTAC	1.52 fold enrichment (6-mer frequency, TF over GST control)
TCAACC	1.23 fold enrichment (6-mer frequency, TF over GST control)
GATGAC	1.58 fold enrichment (6-mer frequency, TF over GST control)
ATTCGT	1.24 fold enrichment (6-mer frequency, TF over GST control)
ATGGCC	1.31 fold enrichment (6-mer frequency, TF over GST control)
GAAAAT	1.16 fold enrichment (6-mer frequency, TF over GST control)
TTACAC	1.28 fold enrichment (6-mer frequency, TF over GST control)

molecular target: T2, ELK1 (Homo sapiens, UniProt P19419 1-428); test: as above; conditions: protein: recombinant; tags: N-terminal GST; dsDNA, one strand shown
T2 sequence: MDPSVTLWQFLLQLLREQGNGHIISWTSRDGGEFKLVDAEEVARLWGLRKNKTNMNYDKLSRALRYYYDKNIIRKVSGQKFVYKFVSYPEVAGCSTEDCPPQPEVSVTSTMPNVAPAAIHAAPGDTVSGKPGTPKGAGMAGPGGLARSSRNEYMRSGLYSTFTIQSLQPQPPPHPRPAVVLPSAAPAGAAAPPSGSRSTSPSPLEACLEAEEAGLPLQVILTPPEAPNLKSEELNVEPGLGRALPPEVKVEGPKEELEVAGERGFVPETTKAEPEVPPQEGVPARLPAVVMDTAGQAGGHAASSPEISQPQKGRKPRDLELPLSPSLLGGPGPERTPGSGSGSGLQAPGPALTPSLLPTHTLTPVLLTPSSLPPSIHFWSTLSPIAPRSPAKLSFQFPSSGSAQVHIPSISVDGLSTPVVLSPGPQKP
Method in brief: as §1

Sequence	binding signal
GTCTCG	1.37 fold enrichment (6-mer frequency, TF over GST control)
CGTATA	1.23 fold enrichment (6-mer frequency, TF over GST control)
GAATGT	1.11 fold enrichment (6-mer frequency, TF over GST control)
TCAAAC	1.25 fold enrichment (6-mer frequency, TF over GST control)
TTACGG	1.23 fold enrichment (6-mer frequency, TF over GST control)
CTCACG	1.33 fold enrichment (6-mer frequency, TF over GST control)
TCCTAT	1.56 fold enrichment (6-mer frequency, TF over GST control)
ATGCTC	1.31 fold enrichment (6-mer frequency, TF over GST control)
TCCGAA	1.28 fold enrichment (6-mer frequency, TF over GST control)
ATTTGA	1.1 fold enrichment (6-mer frequency, TF over GST control)
CTGCAT	1.51 fold enrichment (6-mer frequency, TF over GST control)
ACGTAT	1.29 fold enrichment (6-mer frequency, TF over GST control)
GGCTCT	1.23 fold enrichment (6-mer frequency, TF over GST control)
GCCTAA	1.17 fold enrichment (6-mer frequency, TF over GST control)
CGATTG	1.29 fold enrichment (6-mer frequency, TF over GST control)
TTACAT	1.27 fold enrichment (6-mer frequency, TF over GST control)
TAAATT	1.22 fold enrichment (6-mer frequency, TF over GST control)
CCCTCG	1.34 fold enrichment (6-mer frequency, TF over GST control)
TGCGCT	1.3 fold enrichment (6-mer frequency, TF over GST control)
